Counter-ions that a name gives are not always drawn.
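Further: immunostained co-cultures imaged by high-content microscopy, Z-score per plate against mean and SD of 0.1% DMSO wells, compounds added on differentiation day 18, analysed day 21.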

The assay has as its system hN + hpA co-culture (H1 iNGN2 human neurons + human primary astrocytes). As to the kind of experiment: presynaptic density (SYNAPSIN1 puncta per MAP2 neurite area), Z-score vs DMSO controls; higher = more presynaptic puncta (synapse-promoting). Particulars: 3 µM; 72 h.
As for `CCc1nc(N)nc(N)c1-c1ccc(Cl)cc1`, the “presynaptic density (Z-score)” value is -0.391. For the compound `O=C(NNc1ccccc1)c1ccncc1`, the “presynaptic density (Z-score)” value was -0.884. Consider `COc1ccccc1OCCNCC(O)COc1cccc2[nH]c3ccccc3c12` (centres undefined), for which the “presynaptic density (Z-score)” value is -1.2. Turning to `NC(=O)c1cnc(NC2CCCCC2N)nc1Nc1cccc(-n2nccn2)c1` (centres undefined), the “presynaptic density (Z-score)” value is -0.728. With `OCCOc1ccc(/C(=C(/CCCl)c2ccccc2)c2ccccc2)cc1` [Ospemifene] the figure was -0.588; with `C=CC(=O)N1CCC[C@@H](n2nc(-c3ccc(Oc4ccccc4)cc3)c3c(N)ncnc32)C1`, -0.341; with `COCCCC/C(=N\OCCN)c1ccc(C(F)(F)F)cc1` [Fluvoxamine maleate], -0.239. As for `Cc1cnc(NC(=O)Nc2cc(Br)c(C)cc2OC[C@@H]2CNCCO2)cn1`, the “presynaptic density (Z-score)” value is -0.602. Consider `COc1cc2c(cc1OC)CN(CCc1ccc(NC(=O)c3cc(OC)c(OC)cc3NC(=O)c3cnc4ccccc4c3)cc1)CC2` [Tariquidar], for which the “presynaptic density (Z-score)” value is -0.47. Take `CCC(CC)CC1(C(=O)Nc2ccccc2SC(=O)C(C)C)CCCCC1` [Dalcetrapib (JTT-705]: the “presynaptic density (Z-score)” value was -0.463.

`C[C@@H]1C(=O)O[C@H]2C[C@@]34[C@H]5C[C@@H](C(C)(C)C)[C@]36[C@@H](OC(=O)[C@@H]6O)O[C@@]4(C(=O)O5)[C@]21O`: the “presynaptic density (Z-score)” value is -0.498. Turning to `Cc1c(-c2ccc(O)cc2)n(Cc2ccc(OCCN3CCCCCC3)cc2)c2ccc(O)cc12` [Bazedoxifene HCl], the “presynaptic density (Z-score)” value is -0.982. Turning to `CCN(c1cc(-c2ccc(CN3CCOCC3)cc2)cc(C(=O)NCc2c(C)cc(C)[nH]c2=O)c1C)C1CCOCC1`, the “presynaptic density (Z-score)” value was -0.342. For `CC(C)C[C@H](NC(=O)[C@H](Cc1ccccc1)NC(=O)c1cnccn1)B(O)O` [Bortezomib (PS-341)], the “presynaptic density (Z-score)” value is -3.27. With `CNC(=O)c1cc(Oc2ccc(NC(=O)Nc3cc(C(C)(C)C)nn3-c3ccc4ncccc4c3)c(F)c2)ccn1` [DCC-2036 (Rebastinib)] the figure was 0.594; with `Nc1cccc2c1C(=O)N(C1CCC(=O)NC1=O)C2=O` (centres undefined) [Pomalidomide], 0.469; with `CC(C)(Cc1ccc2ccccc2c1)NC[C@@H](O)COc1cccc(Cl)c1C#N`, -2.26. Consider `COc1ccc2[nH]c([S@@+]([O-])Cc3ncc(C)c(OC)c3C)nc2c1` [Esomeprazole Sodium], for which the “presynaptic density (Z-score)” value amounted to 0.0968. Take `Cc1ccc(C(=O)N(CCCN)[C@@H](c2nc3cc(Cl)ccc3c(=O)n2Cc2ccccc2)C(C)C)cc1`: the “presynaptic density (Z-score)” value was -0.26. With `Cc1cc([C@@H](C)Nc2ccccc2C(=O)O)c2nc(N3CCOCC3)cc(=O)n2c1` the figure was -0.243; with `C#Cc1cccc(Nc2ncnc3cc4c(cc23)OCCOCCOCCO4)c1` [Icotinib], -0.0135; with `Cc1ccc(-c2cc(C(F)(F)F)nn2-c2ccc(S(N)(=O)=O)cc2)cc1`, -0.625. The figure for `C[S+]([O-])c1ccc(-c2nc(-c3ccc(F)cc3)c(-c3ccncc3)[nH]2)cc1` (centres undefined) is -1.11; for `C1=N/C2=N/c3ccc(OCCN4CCCC4)c(c3)COC/C=C/COCc3cccc(c3)C(=C1)N2` [Pacritinib (SB1518)] it is -1.08. With `CC(C)(C)c1cc(NC(=O)Nc2ccc(-c3cn4c(n3)sc3cc(OCCN5CCOCC5)ccc34)cc2)no1` [AC220 (Quizartinib] the figure was 0.214; with `Cc1cn([C@H]2C=C[C@@H](CO)O2)c(=O)[nH]c1=O` [Stavudine (d4T)], 0.723.

Regarding `COc1cc(OC)c(NC(=O)Nc2cc(C)on2)cc1Cl`, the “presynaptic density (Z-score)” value is -0.694.

Consider `O=C(c1ccc(F)cc1)N1CCCC(c2nc(-c3ccc(F)cc3)no2)C1` (centres undefined), for which the “presynaptic density (Z-score)” value was -0.851. Turning to `O=C(O)Cc1cccc(OCCCN(Cc2cccc(C(F)(F)F)c2Cl)CC(c2ccccc2)c2ccccc2)c1`, the “presynaptic density (Z-score)” value was -1.54.

In the case of `Nc1ccc(C(=O)O)c(O)c1` [Sodium 4-Aminosalicylate], the “presynaptic density (Z-score)” value is 0.294. Take `c1ccc(NCc2ccc(CNc3ccccn3)cc2)nc1`: the “presynaptic density (Z-score)” value was -0.658. With `Nc1cccc2c1CN(C1CCC(=O)NC1=O)C2=O` (centres undefined) [Lenalidomide] the figure was 1.39; with `C[C@]12CC[C@@H]3c4ccc(O)cc4C[C@@H](CCCCCCCCC[S+]([O-])CCCC(F)(F)C(F)(F)F)[C@H]3[C@@H]1CC[C@@H]2O` (some centres undefined) [Fulvestrant], -0.41; with `CN(C)CCCCC(=O)Nc1ccc(NC(=S)NC(=O)c2ccc(C(C)(C)C)cc2)cc1` [Tenovin-6], -0.671. Consider `CC1(COc2ccc3c(c2)ncn3-c2ccc3cccc(N4CCC(N)CC4)c3n2)COC1`, for which the “presynaptic density (Z-score)” value is -0.296. With `O=C(NC[C@H]1CN(c2ccc(N3CCOCC3=O)cc2)C(=O)O1)c1ccc(Cl)s1` [Rivaroxaban] the figure was -0.11; with `CCc1cc(Nc2nccc(-c3c(-c4ccc(OC)c(C(=O)Nc5c(F)cccc5F)c4)nc4ccccn34)n2)c(OC)cc1N1CCC(N2CCN(S(C)(=O)=O)CC2)CC1`, 0.31; with `O=C(Nc1cc(C(F)(F)F)cc(C(F)(F)F)c1)c1cc(Cl)ccc1O`, -3.05. As for `Cc1cc(C(N)=O)ccc1-n1c(CCC(=O)O)ccc1-c1ccc(-n2ccnc2)cc1`, the “presynaptic density (Z-score)” value was -0.771.
